Experimental data from PubChem BioAssay (NCATS).
Where “and” joins values, the source holds several entries; their conditions need not be identical. Equal entries are not always repeated. Results filed as inconclusive are left out. Calls of active or inactive are those of the source. Calls come from the whole dose curve; as a rule, active = well fitted curve in either direction with a large enough effect (not every such curve was filed as active); inconclusive = small, poorly fitted or top-dose-only effect, or another doubt; inactive = flat fitted curve, though single readings scatter.

Test: Stat Signaling Pathway (AID 446);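 note: SIE-controlled beta-lactamase reporter measured as 460/530 nm FRET emission ratio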
Details: ME-180 (cervical carcinoma) SIE beta-lactamase reporter, IL-6 stimulated, 5 h; at 7.69 µM (top of the series) unless noted
In short: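 Emission at 460 and 530 nm (excitation 405 nm) reports SIE-controlled beta-lactamase in ME-180 cells. Cells received compound with 40 pM IL-6 for 5 hrs at 37 C; data scaled between 300 pM IL-6 and 125 nM JAK-inhibitor controls.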
% is set by controls: 0 for no effect and ±100 for the full control effect.

| SMILES | activity, negative = inhibition |
| --- | --- |
| COCCn1c(=O)c(C)nc2cnc(Nc3ccccc3)nc21 | 3.38% (inactive) |
| COc1cccc(Cn2c(=O)cnc3cnc(N4CCN(C)CC4)nc32)c1 | -11.2% (inactive) |
| N#Cc1cccc(-c2ccc3ncnc(NCc4ccccc4)c3c2)c1 | -18.2% (inactive) |
| COc1ncc2nc(-c3cccs3)c(=O)n(C)c2n1 | 20.2% (inactive) |
| Cc1ccccc1-c1ccc2ncnc(N3CCN(C)CC3)c2c1 | -2.42% (inactive) |
| COc1ccccc1-c1ccc2ncnc(Nc3ccccc3)c2c1 | 9.56% (inactive) |
| CN(C)CC/C=C1\c2ccccc2CSc2ccccc21 | -0.2% [at 17.2 µM] (inactive) |
| COC(=O)C1=CO[C@@H](C)[C@H]2CN3CCc4c([nH]c5ccccc45)[C@@H]3C[C@H]12 | 8.22% [at 17.2 µM] (inactive) and -4.95% [at 17.2 µM] (inactive) |
| N#Cc1ccccc1-c1ccc2ncnc(NCc3cccs3)c2c1 | -2.46% (inactive) |
| COc1ccccc1CNc1ncnc2ccc(-c3cccc(C#N)c3)cc12 | -17.5% (inactive) |
| COc1ccccc1CNc1cc(-c2cccc(C#N)c2)ncn1 | -0.867% (inactive) |
| CC(C)N1CCN(c2ccc(OC[C@@H]3CO[C@@](Cn4cncn4)(c4ccc(Cl)cc4Cl)O3)cc2)CC1 | 1.27% [at 17.2 µM] (inactive) |
| Cc1nc2cnc(N3CCN(C)CC3)nc2n(C[C@H]2CCCO2)c1=O | -13% (inactive) |
| FC(F)(F)c1ccccc1-c1ccc2ncnc(N3CCOCC3)c2c1 | 4.75% (inactive) |
| CC12CC[C@@H]3c4ccc(OS(=O)(=O)O)cc4CC[C@H]3C1CCC2=O (stereo not given in full) | -9.95% [at 17.2 µM] (inactive) |
